From PubChem BioAssay (NCATS) come the findings set out here.

In one experiment the test system is Hek293T. The experiment in a line: Primary qHTS to identify gynecologic anti-cancer compounds using libraries of approved drugs and bioactive compounds (AID 1345084). Also: nearly all actives have a fitted effect of over 55% in size. The conditions noted are these: Gynecologic cancer cell panel viability, ATPlite luminescence, 48 h, control line for the selectivity index; series mostly up to 57.5 µM. The essentials:
(§1)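 In this quantitative HTS, cell killing is estimated from loss of ATP-dependent luciferase light. Cells see five compound concentrations over a 48 h exposure.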
(qHTS replaces the single test concentration by a dilution series.)

In another experiment the test system is JEG-3. Described as above. The following applies: Gynecologic cancer cell panel viability, ATPlite luminescence, 48 h; series mostly up to 57.5 µM. The method in brief:
as §1
(In ATP-based viability assays light output follows the ATP content of the culture.)

For a further experiment, the system named is OV90. The description is as above. The conditions noted are these: Gynecologic cancer cell panel viability, ATPlite luminescence, 48 h; series mostly up to 57.5 µM. The method in brief:
as §1

Another experiment deals with PA-1. The experiment is described as above. The following applies: Gynecologic cancer cell panel viability, ATPlite luminescence, 48 h; series mostly up to 57.5 µM. The essentials: as §1
In a further experiment the test system is Tov-21-G. The experiment is described as above. The conditions noted are these: Gynecologic cancer cell panel viability, ATPlite luminescence, 48 h; series mostly up to 57.5 µM. The essentials: as §1
For another experiment, the system named is Tov112D. The experiment is described as above. The conditions noted are these: Gynecologic cancer cell panel viability, ATPlite luminescence, 48 h; series mostly up to 57.5 µM. The method in brief:
as §1

The nature of experiment [1]: Drug repurposing screens with cells derived from glioblastoma tumor samples (AID 1345199). Also: nearly all actives have a fitted effect of over 40% in size. As to activity, negative = cell killing: % is scaled to controls: 0 for no effect and ±100 for the full control effect. The conditions noted are these: GBM patient neurospheres viability, ATP luminescence, 48 h. The method in brief: (§2)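 Four patient lines of CD133+ GBM neurospheres were screened at several concentrations; hits were retested in those lines plus three slower-growing GBM lines, using 48-hour treatment and ATP-based viability.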

The test system of a further experiment is astro. Described as above. The following applies: viability, ATP luminescence, 48 h; series mostly up to 45.9 µM. The method in brief:
as §2

For another experiment, the system named is SKOV3. The experiment in a line: Primary qHTS to identify gynecologic anti-cancer compounds using libraries of approved drugs and bioactive compounds (AID 1345084). Also: nearly all actives have a fitted effect of over 55% in size. The following applies: Gynecologic cancer cell panel viability, ATPlite luminescence, 48 h; series mostly up to 57.5 µM. The method in brief: as §1
A short description of experiment [2]: qHTS assay to identify inhibitors of the type 1 interferon - major histocompatibility complex class I in skeletal muscle: Counter screen cell viability and HiBit confirmation (AID 1347412). Also: nearly all actives have a fitted effect of over 60% in size. The conditions noted are these: iHSKM muscle cells + IFN-b, HiBiT or CellTiter-Glo, 24 h; HiBiT. The method in brief: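 Human myoblast knock-in line, 4.0 ng/ml IFN-beta stimulation, 24 h compound treatment. Endpoints: HiBiT lytic luminescence (HLA-B level) and CellTiter Glo (ATP). Dosing 12 concentrations, 3-fold steps, 46 uM highest final.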

Setting [3] is: at 45.9 µM (top of the series), tumour line B.
[4] abbreviates: at 45.9 µM (top of the series), tumour line D.
[5] abbreviates: at 46 µM (top of the series), tumour line A.

Each structure is given as a SMILES string. Values joined by “and” are separate entries in the source; they are usually repeats but may differ in a detail not shown here. Equal values may be shown once. Inconclusive results are not listed. Unmarked numbers belong to inactive results. Active and inactive are the calls of the source. Calls follow the shape of the dose curve; as a rule, active = well fitted curve in the direction sought with a large enough effect; inconclusive = small, poorly fitted or top-dose-only effect, or another doubt; inactive = no such curve, though single readings can be large; an effect the other way counts as inactive or inconclusive.
Potency is read from the fitted curve at half-maximal effect.

Consider `CCCOC(=O)Cc1ccc(OCC(=O)N(CC)CC)c(OC)c1`, for which the Potency result in the experiment on Hek293T, with JEG-3, with OV90, in the experiment with PA-1, in the experiment with Tov-21-G and in the experiment on Tov112D was “inactive” each time. Moreover, in the experiment on astro, the Potency entry is “inactive”. Also, the figures for the activity, negative = cell killing in [1] (setting [3]), in [1] (setting [4]) and in experiment [1] (setting [5]) were -0.689%, -1.94% and -27.4%, respectively.
`CCCCCCCCC(=O)NCc1ccc(O)c(OC)c1`: the Potency entry in the experiment with Hek293T, in the experiment on JEG-3, with OV90 and in the experiment with Tov-21-G was “inactive” in each case. Further, the activity, negative = cell killing in experiment [1] (setting [3]) was -1.62%; in experiment [1] (setting [4]) it was -6.9%. Further, the Potency in experiment [1] (tumour line A) is 12.6 µM (active).
Turning to `C=CCN1CC[C@]23CCCC[C@H]2[C@H]1Cc1ccc(O)cc13`, the Potency result in the experiment on Hek293T, with JEG-3, with PA-1, in the experiment on SKOV3, in the experiment on Tov-21-G and in the experiment with Tov112D was “inactive” in each case. Also, in experiment [1] (setting [5]), the activity, negative = cell killing is 29%. Besides, the Potency in [1] (tumour line B) was 35.5 µM (active).
With `C[C@]12Cc3nonc3C[C@@H]1CC[C@@H]1[C@@H]2CC[C@@]2(C)[C@H]1CC[C@]2(C)O`, the Potency result with Hek293T, in the experiment with JEG-3, with OV90, in the experiment on SKOV3, in the experiment with Tov-21-G and with Tov112D was “inactive” each time. Also, the activity, negative = cell killing in [1] (setting [3]) was -26.1%. In [1] (tumour line A), the Potency was 12.6 µM (active).
Regarding `CC1COC2(c3ccccc3Cl)c3cc(Cl)ccc3NC(=O)CN12` (configuration not stated), the Potency result with Hek293T, in the experiment on JEG-3, in the experiment with PA-1, with SKOV3, in the experiment on Tov-21-G and with Tov112D was “inactive” throughout.
Regarding `CC(C(O)c1ccccc1)N(C)C/C=C/c1ccccc1` (configuration not stated), the Potency entry with Hek293T, in the experiment on JEG-3, in the experiment on PA-1, in the experiment on SKOV3, in the experiment with Tov-21-G and with Tov112D was “inactive” throughout.
With `CN1CCC(N(Cc2ccccc2)c2ccccc2)CC1`, the Potency result with Hek293T, with JEG-3, in the experiment on PA-1, in the experiment on SKOV3, with Tov-21-G and with Tov112D was “inactive” each time.
For the molecule `CCOC(=O)NC(C)(C)Cc1ccc(Cl)cc1`, the Potency entry in the experiment on Hek293T, with JEG-3, in the experiment with OV90, with PA-1, in the experiment with Tov-21-G and in the experiment with Tov112D was “inactive” throughout. The Potency entry in the experiment with astro was “inactive”. Besides, the activity, negative = cell killing in [1] (setting [3]) was 0.659%; in experiment [1] (setting [4]) it was -16.7%.
For the molecule `ClC1=C(Cl)C2(Cl)C(CBr)CC1(Cl)C2(Cl)Cl` (configuration not stated), the Potency result with Hek293T, in the experiment with JEG-3, with OV90, with PA-1, with SKOV3 and with Tov-21-G was “inactive” each time. The Potency entry in the experiment on Tov112D and in the experiment with astro was “inactive” each time.
On to `C[C@@H]1C[C@@H]([C@H](O)CC2CC(=O)NC(=O)C2)C(=O)[C@@H](C)C1`, for which the Potency is 0.501 µM (active) in the experiment with Hek293T; 0.631 µM (active) in the experiment with OV90; 0.708 µM (active) with PA-1; 2.82 µM (active) with SKOV3; 0.501 µM (active) with Tov-21-G; 0.562 µM (active) in the experiment on Tov112D. The Potency in [2] was 701 nM (active) and 222 nM (active). Further, the Potency result in the experiment on JEG-3 is “inactive”.
For the molecule `CCN(Cc1ccc(Cl)nc1)/C(=C/[N+](=O)[O-])NC`, the Potency result in the experiment with Hek293T, in the experiment with JEG-3, in the experiment with OV90, with PA-1, in the experiment on Tov-21-G and with Tov112D was “inactive” in each case. The results for the activity, negative = cell killing in experiment [1] (setting [3]) and in experiment [1] (setting [4]) were -9.68% and -5.99%, respectively.
Consider `COc1ccc2c(C(=O)c3ccc(Cl)cc3)c(C)n(CC(=O)O)c2c1`, for which the Potency entry in the experiment on Hek293T, in the experiment with JEG-3, with OV90 and with astro was “inactive” throughout. The activity, negative = cell killing in [1] (setting [3]) was -15.8%; in experiment [1] (setting [4]) it was -19.1%.
`CCC(=O)O[C@H]1CC[C@H]2[C@@H]3CCC4=CC(=O)CC[C@]4(C)[C@H]3CC[C@]12C`: the Potency entry in the experiment with Hek293T, in the experiment with JEG-3, with SKOV3, in the experiment with Tov-21-G, in the experiment on Tov112D and in the experiment on astro was “inactive” each time. For the same molecule, the Potency is 15.8 µM (active) with PA-1 and 14.1 µM (active) in [1] (tumour line A). The activity, negative = cell killing was -4.44% in experiment [1] (at 21.2 µM (top of the series), tumour line B) and -24.6% in experiment [1] (at 21.2 µM (top of the series), tumour line D).
Turning to `O=C(O)CCCCCCNC1c2ccccc2CCc2ccccc21`, the Potency result in the experiment with Hek293T, in the experiment with JEG-3, in the experiment on OV90, with PA-1, in the experiment with Tov-21-G and in the experiment with Tov112D was “inactive” each time. For the same molecule, the Potency result with astro is “inactive”. Besides, the values for the activity, negative = cell killing in experiment [1] (setting [3]) and in [1] (setting [4]) were 2.2% and -6.72%, respectively.
`C1CN2CCC1CC2`: the Potency result in the experiment with Hek293T, in the experiment on JEG-3, in the experiment on PA-1, with Tov-21-G and with Tov112D was “inactive” in each case. Moreover, in the experiment with OV90, the Potency was 25.1 µM (active).
Regarding `O=C(N[C@H]1N=C(c2ccccc2F)c2cccc3c2N(CC3)C1=O)c1cc2ccccc2[nH]1`, the Potency result with Hek293T, in the experiment with JEG-3, in the experiment with OV90, in the experiment on PA-1, in the experiment on Tov-21-G and in the experiment with Tov112D was “inactive” throughout. Besides, the activity, negative = cell killing in experiment [1] (setting [3]) was 9.35%.
